“And” between values parts separate entries of the source, which are not always exact repeats. Equal entries are not always repeated. Inconclusive results are not listed. Some structures have more than one record in an assay (separate samples or runs), and their calls can disagree. Unmarked numbers belong to inactive results. The source made the active and inactive calls. The call rests on the fitted dose curve; in most records, active means well fitted inhibition curve with a large enough effect; inconclusive means small, poorly fitted or top-dose-only effect; inactive means flat fitted curve, though single readings scatter.
Test system: HEK293
Assay: Cytotoxic Profiling of Annotated Libraries Using Quantitative High-Throughput Screening (AID 1296008); further: nearly all actives have a fitted effect of over 60% in size
Settings: Five cell lines viability, CellTiter-Glo ATP luminescence, 48-72 h; max response: hits give low values
Description: Cell-based phenotypic screening is a commonly used approach to discover biological pathways, novel drug targets, chemical probes and high-quality hit-to-lead molecules. Many hits identified from high-throughput screening campaign are ruled out through a series of follow-up potency, selectivity/specificity, and cytotoxicity assays. Prioritization of molecules with little or no cytotoxicity for a more in-depth downstream evaluation influence the future direction of projects, so cytotoxicity profiling of the screening libraries at early stage is essential for increasing the likelihood of candidate success. […] For the annotated library, we also examined the primary targets and mechanistic pathways regularly associated with cell death. To our knowledge, this is the first study to use high-throughput screening to profile large libraries for cytotoxicity assessment in both normal and cancer cell lines. In summary, the results generated here constitutes a valuable resource for the scientific community and provides insight on identifying cytotoxic compounds with particular mechanisms of action, and prioritizing compounds with suitable cytotoxicity profile for further evaluation.
A pintool (Kalypsys) was used to transfer 23 nL of compound solution to the 1536-well assay plates. After 48 or 72 hr incubation at 37 degree Celsius, 5% CO2 and 95% humidity, 2.5 uL of CellTiter-Glo (Promega) was dispensed into each well using a dispenser (Aspect Automation, St. Paul, MN) with solenoid valves (Lee Valves, Westbrook CT). Plates were left at room temperature for 10 min before imaging the ATP-coupled luminescence using a ViewLux microplate imager (PerkinElmer, Waltham, MA).
On the % scale 0 is the no-effect control and ±100 the full control effect; potency means the concentration at half of the fitted maximal effect.

Row | SMILES | max response | Potency | outcome
1 | CN(C)[C@@H]1C(=O)C(C(N)=O)=C(O)[C@@]2(O)C(=O)C3=C(O)c4c(O)cccc4[C@@](C)(O)[C@H]3C[C@@H]12 | -12.7% |  | 
2 | CCN(CC)CCOC(=O)C(O)(c1ccccc1)c1ccccc1 | 3.4% |  | 
3 | COc1ccc(Cc2nccc3cc(OC)c(OC)cc23)cc1OC |  | 8.41 µM (active) | 
4 | CC(=O)Nc1cc([As](=O)(O)O)ccc1O | 2.5% |  | 
5 | COC[C@H]1OC(=O)c2coc3c2[C@@]1(C)C1=C(C3=O)C2CCC(=O)[C@@]2(C)C[C@H]1OC(C)=O (stereo partly specified) | -95.7% and 0.842% |  | 
6 | C[C@H]1O[C@@H](O[C@H]2[C@@H](O)C[C@H](O[C@H]3[C@@H](O)C[C@H](O[C@H]4CC[C@@]5(C)[C@H](CC[C@@H]6[C@@H]5CC[C@]5(C)[C@@H](C7=CC(=O)OC7)CC[C@]65O)C4)O[C@@H]3C)O[C@@H]2C)C[C@H](O)[C@@H]1O |  | 53.1 nM (active) and 61.1 nM (active) | 
7 | CNC(=O)c1ccc(N2C(=S)N(c3ccc(C#N)c(C(F)(F)F)c3)C(=O)C23CCC3)cc1F | -7.61% |  | inactive
8 | CN(C)CCc1ccc(O)cc1 | 4.35% |  | inactive
9 | Cn1c(CCCC(=O)O)nc2cc(N(CCCl)CCCl)ccc21 | 1.54% |  | inactive
10 | CC[C@@H](CO)NC(=O)[C@@H]1C=C2c3cccc4c3c(cn4C)C[C@H]2N(C)C1 | -25.3% |  | 
11 | NCC1(CC(=O)O)CCCCC1 | 4.46% |  | inactive
12 | Nc1ccncc1 | -0.798% |  | 
13 | CCCC(C)(COC(N)=O)COC(=O)NC(C)C (stereo unspecified) | 0.0303% |  | inactive
14 | C[C@@H]1O[C@@H](O[C@H]2C[C@@H](O)[C@]3(CO)[C@H]4[C@H](O)C[C@]5(C)[C@@H](C6=CC(=O)OC6)CC[C@]5(O)[C@@H]4CC[C@]3(O)C2)[C@H](O)[C@H](O)[C@H]1O |  | 46.9 nM (active) and 94.4 nM (active) and 70.9 nM (active) | 
15 | CC[N+](CC)(CC)CC | -5.65% |  | 
16 | CC[N+]1(C)CCCC(OC(=O)C(O)(c2ccccc2)c2ccccc2)C1 (stereo unspecified) | -9.88% |  | 
17 | COC[C@@H](NC(C)=O)C(=O)NCc1ccccc1 | -4.08% |  | 

Row | SMILES | max response | Potency | outcome
18 | Cn1cc(C2=C(c3cn(C4CCN(Cc5ccccn5)CC4)c4ccccc34)C(=O)NC2=O)c2ccccc21 | -3.71% and -0.888% |  | 
19 | CN1CCN(C(=O)O[C@H]2c3nccnc3C(=O)N2c2ccc(Cl)cn2)CC1 | 3.04% |  | inactive
20 | Cc1ncc(CNC(=O)N(CCCl)N=O)c(N)n1 | 2.72% |  | 
21 | Cc1cccc(C)c1NC1=NCCCS1 | -6.53% |  | 
22 | CCOC(=O)C1(c2ccccc2)CCN(CCC(C#N)(c2ccccc2)c2ccccc2)CC1 |  | 7.5 µM (active) | 
23 | Fc1ccc(C(OCCN2CCN(CCCc3ccccc3)CC2)c2ccc(F)cc2)cc1 |  | 18.7 µM (active) and 21.1 µM (active) | 
24 | CC(C)=CC1C(C(=O)OCc2cccc(Oc3ccccc3)c2)C1(C)C (stereo unspecified) |  |  | inactive
25 | CCCC1CCCCN1 (stereo unspecified) | -7.03% |  | 
26 | C#CCOC(C(=O)OCCN(C)C)(c1ccccc1)c1ccccc1 | -8.54% |  | 
27 | CC(C)(N)Cc1ccc(Cl)cc1 | 3.33% |  | 
28 | O=C(O)c1ccc2[nH]cc(CCCCN3CC=C(c4ccccc4)CC3)c2c1 | -0.718% |  | 
29 | Cc1cccc(C)c1NC(=O)CN1CCCC1=O | 2.15% |  | inactive
30 | Clc1ccc(CCC(Cn2ccnc2)Sc2c(Cl)cccc2Cl)cc1 (stereo unspecified) |  | 26.4 µM (active) | 
31 | FC(F)(F)c1cccc(C2=CCN(CCc3ccc4ccccc4c3)CC2)c1 |  |  | inactive
32 | CC(C)NCC(O)c1ccccc1Cl (stereo unspecified) |  |  | inactive
33 | Oc1cccc2cccnc12 | -0.236% | 13.7 µM (active) | 

From PubChem BioAssay (NCATS)
